From PubChem BioAssay (NCATS)
Inconclusive results are not listed. Calls of active or inactive are those of the source. Calls come from the whole dose curve; as a rule, active = well fitted inhibition curve with a large enough effect; inconclusive = small, poorly fitted or top-dose-only effect; inactive = flat fitted curve, though single readings scatter.

Assay: BET inhibitor-based combinations targeting novel dependencies in MECOM-rearranged (r) AML: AML-191 cell line (AID 2202236; note: nearly all actives have a fitted effect of over 35% in size;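 for viability (% of control): plate controls were vehicle wells for no effect and wells without cells for full effect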)
Details: AML-191 viability, CellTiter-Glo luminescence, 48 h; series mostly up to 46 µM; viability (% of control): at the top concentration
Procedure, shortened: (§1)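 Each compound was tested at eleven concentrations on cells seeded at 500/well. After two days' incubation, ATP-based luminescence reported viability; responses relative to DMSO and blank wells yielded AUC and cell-line-centred Z-AUC.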
Potency is the fitted concentration of half-maximal effect.

Structure (SMILES)	Potency	viability (% of control)
Cc1[nH]nc2ccc(-c3cncc(OC[C@@H](N)Cc4ccccc4)c3)cc12	0.833 µM (active)	
O=C(NC(Cc1cc(=O)[nH]c2ccccc12)C(=O)O)c1ccc(Cl)cc1 (configuration not stated)		107% (inactive)
CCOc1cc(N)c(Cl)cc1C(=O)NCC1CN(Cc2ccc(F)cc2)CCO1 (configuration not stated)		103% (inactive)
O=C(Nc1c(Cl)cncc1Cl)c1ccc(OC(F)F)c(OCC2CC2)c1		95.7% (inactive)
CCCC1OC2C[C@@H]3[C@H]4CCC5=CC(=O)C=C[C@]5(C)[C@H]4C(O)C[C@]3(C)[C@]2(C(=O)CO)O1 (some centres not stated)	0.0295 µM (active)	
CCCCOCCOc1nc(-c2ccc(C(=O)O)c(F)c2)sc1C	2.63 µM (active)	
CC(=O)OC[C@@H]1O[C@@H](n2ccc(=O)[nH]c2=O)[C@H](OC(C)=O)[C@H]1OC(C)=O		94.8% (inactive)
O=C(/C=C/N1C[C@H]2C[C@@H]1CN2c1ccccn1)c1ccccc1O		87.7% (inactive)
COc1ccc(C(=O)CC(=O)c2ccc(C(C)(C)C)cc2)cc1	20.9 µM (active)	
Cc1ccc(NC(=O)c2cccc(N(C)C)c2)cc1NC(=O)c1ccc(O)cc1		90.5% (inactive)
COC(=O)C[C@](O)(CCCC(C)(C)O)C(=O)O[C@@H]1C(OC)=C[C@]23CCCN2CCc2cc4c(cc2[C@H]13)OCO4	0.059 µM (active)	
CC[C@H](NC(C)C)[C@H](O)c1ccc(O)c2[nH]c(=O)ccc12		104% (inactive)
COc1ccccc1C(=O)Nc1cc2c(cc1N1CCCCC1)n(C)c(=O)n2C		106% (inactive)
CN1CCN(c2ncc(-c3cc(Cl)cc(Cl)c3Cl)c(N)n2)CC1	16.6 µM (active)	
COc1ccc(C[C@@H](C)[C@@H](C)Cc2ccc(OC)c(OC)c2)cc1OC	18.6 µM (active)	
CCOC(=O)c1c(C)n(C)c2ccc(O)cc12		99.9% (inactive)
N=C(N)c1ccc2cc(OC(=O)c3ccc(N=C(N)N)cc3)ccc2c1	23.5 µM (active)	
O=C(Nc1nnc(-c2ccco2)o1)c1cc(-c2ccccc2)nc2ccccc12	11.8 µM (active)	
CCCCCCCN(CC)CCCC(O)c1ccc(NS(C)(=O)=O)cc1 (configuration not stated)		74.6% (inactive)
CC(=O)Oc1cc2c(s1)CCN(C(C(=O)C1CC1)c1ccccc1F)C2 (configuration not stated)		105% (inactive)

Assay: BET inhibitor-based combinations targeting novel dependencies in MECOM-rearranged (r) AML: AML-194 cell line (AID 2202237; note: nearly all actives have a fitted effect of over 40% in size;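 for viability (% of control): plate controls were vehicle wells for no effect and wells without cells for full effect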)
Details: AML-194 (MECOM-r AML) viability, CellTiter-Glo, 48 h; series mostly up to 46 µM; viability (% of control): at the top concentration
Procedure, shortened: as §1

Structure (SMILES)	viability (% of control)	Potency
CCC(C)(C)c1ccc(CC(C)CN2C[C@@H](C)O[C@@H](C)C2)cc1 (some centres not stated)	89.3% (inactive)	
Cc1[nH]nc2ccc(-c3cncc(OC[C@@H](N)Cc4ccccc4)c3)cc12		1.18 µM (active)
O=C(NC(Cc1cc(=O)[nH]c2ccccc12)C(=O)O)c1ccc(Cl)cc1 (configuration not stated)	111% (inactive)	
CCOc1cc(N)c(Cl)cc1C(=O)NCC1CN(Cc2ccc(F)cc2)CCO1 (configuration not stated)	105% (inactive)	
O=C(Nc1c(Cl)cncc1Cl)c1ccc(OC(F)F)c(OCC2CC2)c1	100% (inactive)	
COc1ccc(-c2coc3cc(O)cc(O)c3c2=O)cc1	98.7% (inactive)	
CCCCOCCOc1nc(-c2ccc(C(=O)O)c(F)c2)sc1C	94.8% (inactive)	
O=C(/C=C/N1C[C@H]2C[C@@H]1CN2c1ccccn1)c1ccccc1O	95.3% (inactive)	
Cc1ccc(NC(=O)c2cccc(N(C)C)c2)cc1NC(=O)c1ccc(O)cc1	96.9% (inactive)	
NC(=O)c1ccc(-c2nc(-c3ccc4c(c3)OCCO4)c(-c3ccccn3)[nH]2)cc1	85.6% (inactive)	
CC[C@H](NC(C)C)[C@H](O)c1ccc(O)c2[nH]c(=O)ccc12	106% (inactive)	
COc1ccccc1C(=O)Nc1cc2c(cc1N1CCCCC1)n(C)c(=O)n2C	97.9% (inactive)	
COc1ccc(C[C@@H](C)[C@@H](C)Cc2ccc(OC)c(OC)c2)cc1OC	92.6% (inactive)	
CCOC(=O)c1c(C)n(C)c2ccc(O)cc12	106% (inactive)	
O=C(Nc1nnc(-c2ccco2)o1)c1cc(-c2ccccc2)nc2ccccc12		13.2 µM (active)
CC(=O)Oc1cc2c(s1)CCN(C(C(=O)C1CC1)c1ccccc1F)C2 (configuration not stated)	100% (inactive)	
COC(c1ccccc1)(c1ccccc1)[C@H](Oc1nc(C)cc(C)n1)C(=O)O	96.2% (inactive)	
